Hits are enriched below; roughly 6.3% of the tested compounds scored in any of these assays.
VP16 counter – counter-screen for ROR gamma inhibitors: Gal4-VP16 reporter; Drosophila S2 Gal4-VP16 UAS-luciferase, luminescence, 20 h; Potency, µM (series often up to 53.6 µM), without a hit: top-dose activity, negative = inhibition, usual class: inhibitors; hit rate 3.5% among 310,000;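 note: Gal4-VP16 expression switched on by copper sulfate through the metallothionein promoter; % is set by controls: 0 for no effect and ±100 for the full control effect; nearly all actives have a fitted effect of over 50% in size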
ATXN viability – reduces viability in counter-screen for ATXN expression inhibitors; S2 cells (HEK-293 line with an ATXN2-luciferase reporter) viability, CellTiter-Fluor protease fluorescence, 24 h; Potency, µM (top dose mostly 56.7 µM), hits mostly cytotoxic; hit rate 0.49% among 400,000; AID 651635; note: nearly all actives have a fitted effect of over 40% in size
HepG2 viability – counter-screen for TGF-b inhibitors: cytotoxicity in HepG2 cells; hit rate 0.76% among 410,000; Potency, µM (highest dose often 46.1 µM), inactives show at the highest dose activity change, negative = cytotoxicity, most hits filed as cytotoxic; HepG2 CAGA-GFP viability, ATP luminescence, 18 h
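CellTiter-Glo luminescence gave cytotoxicity after 18 hours at 37 degrees C. The cells were HepG2 CAGA-GFP in 1% FBS DMEM, stimulated with 500 pg/mL TGF-beta after compound addition. %Activity was normalised to no-cell wells (complete cell-killing) and DMSO (no toxicity), and curves were fitted and classified.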
TGFb inhibitor – inhibitors of TGF-b signaling; AID 588855; hit rate 1.2% among 410,000; Potency, µM (titrated, usually from 46.1 µM), inactives show top-dose activity, negative = inhibition, most hits filed as inhibitors; HepG2 CAGA-GFP TGF-b/SMAD3 reporter, GFP fluorescence, 18 h; TGF-beta stimulated, 500 pg/mL final; note: % is set by controls: 0 for no effect and ±100 for the full control effect; nearly all actives have a fitted effect of over 65% in size
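TGF-beta reporter screen: HEPG2 CAGA-GFP, 1% FBS, 500 pg/mL TGF-beta final, 18 h; per-cell GFP summed per well; curves fitted and categorized by class.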
RORgamma inh – blocks mouse ROR gamma transcriptional activity | P51450 | Drosophila S2 Gal4-RORgamma UAS-luciferase reporter, 20 h | Potency, µM (top dose mostly 53.6 µM), inactives show top-dose activity change, negative = inhibition, most hits filed as inhibitors | hit rate 5.4% among 310,000; note: % is set by controls: 0 for no effect and ±100 for the full control effect; nearly all actives have a fitted effect of over 60% in size
Target sequence (P51450 whole entry, looked up, the tested form may be a part): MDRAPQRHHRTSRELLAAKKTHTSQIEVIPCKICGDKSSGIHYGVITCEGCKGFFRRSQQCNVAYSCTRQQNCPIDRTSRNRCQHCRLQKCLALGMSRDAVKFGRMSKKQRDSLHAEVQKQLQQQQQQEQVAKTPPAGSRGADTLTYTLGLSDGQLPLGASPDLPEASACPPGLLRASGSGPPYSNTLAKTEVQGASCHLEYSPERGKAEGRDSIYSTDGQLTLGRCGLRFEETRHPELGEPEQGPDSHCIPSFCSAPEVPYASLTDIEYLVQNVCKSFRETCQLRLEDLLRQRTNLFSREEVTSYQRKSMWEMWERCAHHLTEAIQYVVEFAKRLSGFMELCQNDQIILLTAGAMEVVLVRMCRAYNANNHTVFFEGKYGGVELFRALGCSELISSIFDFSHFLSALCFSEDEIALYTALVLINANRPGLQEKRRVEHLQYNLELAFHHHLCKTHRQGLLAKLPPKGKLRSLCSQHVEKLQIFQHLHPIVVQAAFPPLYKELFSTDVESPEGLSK
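Read-out: Photinus luciferase luminescence; inhibitors lower reporter signal. Insect Schneider cells with Gal4-ROR gamma fusion under metallothionein promoter, UAS reporter; 700 uM final copper sulfate induction, 20 hr, ambient temperature.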
ATXN2 expr inh – ATXN2 expression inhibition; Potency, µM (highest dose often 57 µM), for inactives: at the highest dose activity change, negative = inhibition, most hits filed as inhibitors; HEK-293 ATXN2-luciferase reporter, luminescence, 24 h; hit rate 0.72% among 360,000; note: % is set by controls: 0 for no effect and ±100 for the full control effect; nearly all actives have a fitted effect of over 55% in size
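qHTS (up to 57 uM final) was run with 24 h compound exposure of reporter cells at 37 °C. Each well was multiplexed: SteadyGlo luminescence measured ATXN2-luciferase expression after a fluorogenic Gly-Phe-AFC viability readout (25 uM final).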
* hit, by the source's call; i = inactive; ? = inconclusive; / = no result shown; [ ] = another dose, or the depositor's remark. Calls come from the whole dose curve; as a rule, active = well fitted curve in the direction sought with a large enough effect; inconclusive = small, poorly fitted or top-dose-only effect, or another doubt; inactive = no such curve, though single readings can be large; an effect the other way counts as inactive or inconclusive. Potency is the fitted concentration of half-maximal effect.

SMILES	VP16 counter	ATXN viability	HepG2 viability	TGFb inhibitor	RORgamma inh	ATXN2 expr inh
CC(CC(=O)N1CCN(S(=O)(=O)c2ccc([N+](=O)[O-])cc2)CC1)c1ccccc1 (stereo not drawn)	/	i	-13%	-6%	/	-12%
O=C(OCc1cn([C@H]2CN(CC3CCCCC3)[C@@H](c3ccc(Cl)cc3)C[C@@H]2O)nn1)c1ccccc1	/	/	13µM*	18µM*	/	?
COc1ccc(-c2csc(C(O)(c3ccccc3)C(F)(F)F)n2)cc1 (stereo not drawn)	/	?	-78%	?	/	?
CN1CC[C@@H](c2c(O)cc(O)c3c(=O)cc(-c4ccccc4Cl)oc23)[C@@H](O)C1	/	/	/	/	/	0.15µM*
COc1ccc(-c2cnnc(N/N=C/c3ccc(C)o3)n2)cc1	-9%	i	-12%	-1%	5µM*	-16%
O=C(Cn1ncc2c(=O)oc3ccccc3c21)NCc1ccccc1Cl	/	i	-12%	-31%	/	2%
Brc1ccc(CSc2nccn2-c2ccccc2)cc1	-1%	i	-17%	-4%	14µM*	-2%
CCCc1nnc(NC(=O)CCC(=O)N2CCCCCC2)s1	5%	i	-16%	-13%	26%	-2%
O=C(N/N=C/c1cccc(Oc2ccccc2)c1)c1ccc(O)cc1O	2.2µM*	i	-2%	0%	0.63µM*	12%
Cc1cc(OCc2ccc(C(=O)NN=C3CCCC3)cc2)ccc1Cl	-6%	i	-10%	-10%	-4%	?
CN(C)CCCn1cnc2c(c1=N)C(c1ccccc1)c1ccc3ccccc3c1O2 (stereo not drawn)	?	?	-102%	?	18µM*	/
CN(C)CCNc1oc(COc2ccc(-c3ccccc3)cc2)nc1C#N	-14%	?	11µM*	?	?	?
O=C(N/N=C/c1cn(-c2ccccc2)nc1-c1cc2ccccc2o1)c1cccnc1	1.4µM*	i	10%	-8%	4µM*	/
COc1ccc(C2c3ccc4ccccc4c3Oc3ncn(CCN(C)C)c(=N)c32)cc1 (stereo not drawn)	?	?	-80%	16µM*	32µM*	-29%
Cc1nnc(N/N=C/c2c(Cl)cccc2Cl)n1N	?	i	-171%	?	?	-27%
COC(=O)c1ccc(C(=O)N2CCc3c(C(=O)NC(C)c4ccco4)c(OC)cc(=O)n3CC2)cc1 (stereo not drawn)	/	i	/	/	/	/
Cc1cc(-c2nnc(SCC(=O)Nc3nc(-c4ccc(Cl)cc4)cs3)o2)no1	?	i	-6%	0%	14µM*	-12%
NC(=O)C1CC2(NC(=O)NC2=O)c2cc(F)ccc2O1 (stereo not drawn)	4%	/	/	/	3%	/
CC1(Cc2ccccc2C#N)C(=O)Nc2ccc(OC(F)(F)F)cc21 (stereo not drawn)	/	i	-24%	-16%	/	-10%
S=c1[nH]nc([C@@H]2C[C@H]2c2ccccc2)n1-c1ccccc1	4µM*	i	-5%	-26%	2.8µM*	5%
CCc1ccc(C(c2ccccc2)c2c(C)[nH]c3ccccc23)s1 (stereo not drawn)	/	/	-96%	?	/	?
COc1ccc(N2CCN(C(=O)C3CCC(Cn4c(=S)[nH]c5ccccc5c4=O)CC3)CC2)cc1 (stereo not drawn)	7.1µM*	i	-33%	-13%	3.5µM*	-11%
O=C(N/N=C1\CC2CC=CC12)c1ccc(COc2ccccc2)cc1 (stereo not drawn)	5µM*	i	-3%	4%	5µM*	/
CS(=O)(=O)c1ccc2nc(NC(=O)c3cccc(NS(=O)(=O)c4ccc(F)c(F)c4)c3)sc2c1	?	i	-26%	18µM*	?	-7%
Cc1ccc(CNc2ncnc3sc(C(=O)N4CCCC(C(N)=O)C4)c(C)c23)o1 (stereo not drawn)	/	i	/	/	/	/
COc1ccc(C(=O)O/N=C(\N)c2ccccc2)cc1	?	i	-13%	-23%	?	?
O=C(NC(=S)N1CCN(c2ccc([N+](=O)[O-])cc2)CC1)c1ccco1	1.4µM*	?	-17%	-30%	0.71µM*	1%
CN1CCN(c2ccc(NC(=S)NC(=O)/C=C/c3ccco3)cc2)CC1	11µM*	?	-24%	-4%	11µM*	1%
Nc1nc(-c2ccccc2)c(CCCOc2ccc(NC(=O)CBr)cc2)c(=O)[nH]1	/	/	-10%	-34%	/	-6%

From PubChem BioAssay
